From the supplement of paper PMC8387472

Columns and labels:
Assay in all cases: fraction of microhomology deletions among edited reads; higher = more MH deletions
Conditions in all cases: mESC; 2uM; 72 h treatment, harvest day 5
Rifapentine = compound: CO[C@H]1/C=C/O[C@@]2(C)Oc3c(C)c(O)c4c(O)c(c(/C=N/N5CCN(C6CCCC6)CC5)c(O)c4c3C2=O)NC(=O)/C(C)=C\C=C\[C@H](C)[C@H](O)[C@@H](C)[C@@H](O)[C@@H](C)[C@H](OC(C)=O)[C@@H]1C [Rifapentine]
[1] = compound: COc1ccccc1-c1cc(Nc2cccc(CS(N)(=O)=O)c2)ncn1
[2] = compound: C[C@@H]1CN(CC(=O)Nc2ccc3c(c2)Cc2cccc(-c4cc(=O)cc(N5CCOCC5)o4)c2S3)C[C@H](C)O1
[3] = compound: Cc1cc(C)nc(SCC(=O)Nc2ncc(Cc3cccc4ccccc34)s2)n1
[4] = compound: Cc1cccc(CC(=O)N2CCc3c2ccc(-c2cn(C)c4ncnc(N)c24)c3F)n1
[5] = compound: NC(=O)c1ccc2nc(-c3ccc(Oc4ccc(Cl)cc4)cc3)[nH]c2c1 [Chk 2 inhibitor II (BML-277)]
Tucidinostat (Chidamide) = compound: Nc1cc(F)ccc1NC(=O)c1ccc(CNC(=O)/C=C/c2cccnc2)cc1 [Tucidinostat (Chidamide)]
Pemetrexed = compound: Nc1nc2[nH]cc(CCc3ccc(C(=O)N[C@@H](CCC(=O)O)C(=O)O)cc3)c2c(=O)[nH]1 [Pemetrexed]
[6] = compound: Nc1ncnc2c1c(-c1cnc3[nH]ccc3c1)nn2C1CCCC1
[7] = compound: O=C(c1cccc(Cl)c1F)N1CCN(Cc2cccc(Nc3nccs3)n2)CC1

Target	fraction of microhomology deletions among edited reads (Rifapentine)	fraction of microhomology deletions among edited reads [1]	fraction of microhomology deletions among edited reads [2]	fraction of microhomology deletions among edited reads [3]	fraction of microhomology deletions among edited reads [4]	fraction of microhomology deletions among edited reads [5]	fraction of microhomology deletions among edited reads (Tucidinostat (Chidamide))	fraction of microhomology deletions among edited reads (Pemetrexed)	fraction of microhomology deletions among edited reads [6]	fraction of microhomology deletions among edited reads [7]
25.0 (DMSO control at this site: 1-bp insertion 0.017, MH deletion 0.774, edited 0.143) GGGCCTGAATGGTGTGGACATCTACTCGCTGGTGAGCTGGTGACTGAAAACATTCAGTGGC	0.792	0.747	0.648	0.772	0.759	0.767	0.723	0.744	0.784	0.769
0.0 (DMSO control at this site: 1-bp insertion 0.463, MH deletion 0.339, edited 0.14) AGGATTACCGAGACCTACGCGAACCGAAATCGCTGTCCGGTGCGCAAGCAGGGCTGGCGTC	0.37	0.294	0.108	0.304	0.291	0.331	0.275	0.346	0.23	0.201
7.0 (DMSO control at this site: 1-bp insertion 0.128, MH deletion 0.374, edited 0.098) TACTCAACCGAGACCTACGCGAACCGAAATCGTATGCCGGTGCGCAAGCAGGGCTGGCGTC	0.414	0.393	0.324	0.45	0.441	0.38	0.427	0.536	0.425	0.394
26.0 (DMSO control at this site: 1-bp insertion 0.518, MH deletion 0.262, edited 0.026) AGGGCGCGCCCCACGCACTCTGCGGCAAGTCCCTCTGCGGCAAGTCCTCGGCCCGGAAGAC	0.272	0.295	0.115	0.281	0.301	0.302	0.278	0.44	0.201	0.275
44.0 (DMSO control at this site: 1-bp insertion 0.181, MH deletion 0.512, edited 0.123) ACACATACCTTCTTCGAGGCAGCCAGCATGATGAGACAGGTCTCCCACAAACACATCGTGT	0.531	0.451	0.295	0.506	0.384	0.539	0.491	0.583	0.479	0.486
29.0 (DMSO control at this site: 1-bp insertion 0.084, MH deletion 0.745, edited 0.133) TTGATGAACTTCCTCTTCTTCTCATGTCTCCGGTCTCCGGTAGGCCACGTGCATGGCCACT	0.751	0.667	0.482	0.692	0.702	0.741	0.686	0.691	0.696	0.662
16.0 (DMSO control at this site: 1-bp insertion 0.172, MH deletion 0.29, edited 0.05) CGGACTGCACACATGGGTAGGATCGTGCACGCGAGGTAGGATCGTGCACGCGAAGTTATTC	0.319	0.282	0.12	0.275	0.281	0.254	0.302	0.279	0.198	0.256
34.0 (DMSO control at this site: 1-bp insertion 0.184, MH deletion 0.385, edited 0.103) ATTATAGGACCCTGAGGGAGCAGAGATGTGGGAATGGGGGCCGAGCCAATTGTGATGTAAG	0.567	0.502	0.342	0.517	0.483	0.486	0.409	0.413	0.39	0.39
18.0 (DMSO control at this site: 1-bp insertion 0.114, MH deletion 0.789, edited 0.094) GCGCAAGTGCATAAGTTTTTCTTAAGGCGTGCCTTTAAGGCGTGCCTTTGTCGGTCCTGGA	0.805	0.779	0.683	0.791	0.755	0.812	0.797	0.78	0.768	0.777
